Experimental findings from PubChem BioAssay AID2013 (Sanford-Burnham Center for Chemical Genomics, 2009) are described below.

Molecules are shown by their SMILES. Hit rate of the full screen: of about 290,000 compounds, about 370 (0.13%) were called active. The sample holds actives, similar compounds and a random draw of the others, so the mix is not that of the screen.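 Rule for the calls: active = spots per cell inhibited over 60%, with over 100 cells counted and total cytoplasm intensity under 500,000; inconclusive = wells with under 100 cells, flagged as likely toxic; inactive = the rest.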 Measured potencies and affinities stand elsewhere.

The target in this assay is G-protein coupled receptor 55 (Homo sapiens) (UniProt Q9Y2T6). Nature of the assay: inhibition of LPI-stimulated GPR55 beta-arrestin translocation – imaging, U2OS, beta-arrestin-GFP, LPI agonist, primary screen (AID 2013).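 Note: U2OS cells stably carrying GPR55 and arrestin-GFP stimulated by 5 µM LPI near EC80; imaged beta-arrestin-GFP aggregate spots per cell after agonist stimulation; plate controls were LPI-stimulated DMSO wells for no effect and DMSO wells without LPI for full effect.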 Particulars: LPI antagonism, at 10 µM, active compounds read high.
Sequence of G-protein coupled receptor 55 (Homo sapiens) (Q9Y2T6 whole entry, looked up): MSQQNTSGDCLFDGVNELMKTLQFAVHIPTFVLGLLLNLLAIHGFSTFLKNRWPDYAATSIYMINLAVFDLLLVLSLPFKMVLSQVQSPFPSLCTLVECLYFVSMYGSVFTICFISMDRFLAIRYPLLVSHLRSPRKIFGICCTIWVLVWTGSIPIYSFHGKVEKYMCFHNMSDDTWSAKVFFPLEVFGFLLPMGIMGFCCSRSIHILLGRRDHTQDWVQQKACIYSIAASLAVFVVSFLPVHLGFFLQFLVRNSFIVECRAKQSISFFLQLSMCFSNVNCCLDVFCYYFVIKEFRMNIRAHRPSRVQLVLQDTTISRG
Broadly, the inhibition is the drop in the measured response relative to a control, in per cent. As to `Cc1cc(NS(=O)(=O)c2ccc(NC(=O)C(C)Oc3ccc(C(C)C)cc3)cc2)no1` (stereo not drawn), the inhibition is -4.7% (inactive). As to `C=C(c1ccc(OC)cc1)c1ccc(OC)cc1`, the inhibition is -8% (inactive). For `O=C(Nc1ccccc1Cl)Nc1ccccc1Cl` the value was 1.2% (inactive). `CCOc1ccc(NC(=O)c2ccccc2OCC(=O)c2ccc(C)cc2)cc1`: the inhibition was -16% (inactive).

With `CN1C(=O)/C(=C\c2cc(N=Nc3ccccc3)ccc2O)SC1=S`, the inhibition was 19.5% (inactive).

Regarding `CC/C(=C/c1sc2ccc(C)cc2[n+]1CCO)SC`, the inhibition is -7.4% (inactive). `O=C(N1CCN(c2ccc(F)cc2)CC1)C12CC3CC(CC(C3)C1)C2`: the inhibition is 1.6% (inactive).

For the compound `O=C(NCCCn1ccnc1)c1cc(C2CC2)on1`, the inhibition was -6.4% (inactive). As for `COc1ccc(C2c3ccc(O)cc3Oc3ncn(CCN4CCOCC4)c(=N)c32)cc1` (stereo not drawn), the figure is 18.9% (inactive). For `CC(=O)N1CCN(c2nc(C)nc3sc4c(c23)CCC(C)C4)CC1` (stereo not drawn), the inhibition is 22.1% (inactive). For `S=c1[nH]nc(-c2ccccc2)c2ccccc12` the value was -20.4% (inactive); for `O=[N+]([O-])c1ccc(C2CNC(c3ccccc3)O2)cc1` (stereo not drawn), 7.3% (inactive); for `CC1(C(=O)N(Cc2ccccc2)Cc2ccccc2)CC1(Br)Br` (stereo not drawn), 80.9% (active). `CCOC(=O)c1sc(NC(=O)c2cc(-c3ccccc3C)nc3ccccc23)c(C#N)c1C`: the inhibition was -36.6% (inactive). As for `COc1cc2ncc(C(=O)c3ccccc3)c(N3CCN(Cc4ccccc4)CC3)c2cc1OC`, the figure is 3.4% (inactive); as for `NCC(O)COCCC12CC3CC(CC(C3)C1)C2` (stereo not drawn), 5.8% (inactive). As for `COc1ccc(/C=C2\SC(N)=NC2=O)cc1`, the figure is -7% (inactive).

As to `CCOC(=O)N1CCN(C(=O)C2CCC(CNS(=O)(=O)c3ccccc3)CC2)CC1` (stereo not drawn), the inhibition is 14.3% (inactive). On to `Cc1cc(C)c2nc(-c3ccccn3)cc(C(=O)Nc3cc(C)on3)c2c1`, for which the inhibition was 1.5% (inactive). Take `CCCOC(=O)c1ccc(Oc2c(-c3ccc(O)cc3O)n[nH]c2C)cc1`: the inhibition is 36.9% (inactive). As to `O=c1[nH]c(=S)[nH]c2sc3c(c12)CCCCCC3`, the inhibition was -0.5% (inactive). For `Cc1ccc(OCC(O)Cn2c3ccccc3c3ccccc32)cc1` (stereo not drawn), the inhibition is 6.3% (inactive). Consider `ONC(=Nc1ccccc1)c1ccc(Cl)cc1`, for which the inhibition was 19.2% (inactive). Turning to `O=C(O)c1cccc(S(=O)(=O)Nc2ccc(OCc3ccccc3)cc2)c1`, the inhibition is 1.6% (inactive). For `Cc1cc(OCC(=O)Nc2ccc(CN3CCOCC3)cc2)c2c(C)c(C)c(=O)oc2c1` the value was 18.4% (inactive).

Consider `CC(=O)Nc1ccc(Nc2nc(C(F)(F)F)nc3c2nnn3Cc2ccccc2Cl)cc1`, for which the inhibition is -4.9% (inactive). For `COc1ccc(-c2nn(-c3ccccc3)cc2/C=C2/SC(=S)N(CCC(=O)O)C2=O)cc1` the value was 2.4% (inactive).

With `COc1ccc(OC)c(/C=C/C(=O)Nc2cccc(S(=O)(=O)N3CCCC3)c2)c1`, the inhibition was -3.3% (inactive). Take `C=CCn1c(SCC(=O)NC(=O)c2cccn2C)nc2ccccc2c1=O`: the inhibition was 4.4% (inactive).

In the case of `CSc1ccc(CN(C)C(=O)c2cc(=O)c3ccccc3o2)cc1`, the inhibition is -0.8% (inactive). Consider `COc1ccccc1Nc1nc(N)nc(-c2cc3ccccc3o2)n1`, for which the inhibition was 8.7% (inactive). `O=[N+]([O-])c1c(Nc2cccc(O)c2)cc(Cl)c2nonc12`: the inhibition is 77.1% (active). `Cc1cccc(C)c1NC(=O)C(Cl)C(=O)c1ccccc1` (stereo not drawn): the inhibition is 2.5% (inactive).

Regarding `N#CC1=C2N=C(N)c3ccccc3N2C2=C(C(=O)CCC2)C1c1ccc(Cl)cc1` (stereo not drawn), the inhibition was 86.9% (inactive). As for `CC(NC(=O)/C(C#N)=C/c1ccc([N+](=O)[O-])o1)c1ccccc1` (stereo not drawn), the inhibition is 4.1% (inactive). As for `CCCCN(C(=O)CCCc1nc2ccccc2c(=O)[nH]1)c1c(N)n(CCCC)c(=O)[nH]c1=O`, the figure is 21.5% (inactive); as for `Cc1[nH]nc2c1/C(=N/O)CC(c1ccccc1)C2` (stereo not drawn), -5.5% (inactive). Consider `CCOC(=O)c1nc(Nc2ccc(C)cc2)c2ccccc2n1`, for which the inhibition was 11.6% (inactive). Turning to `COc1cc2c(cc1OC)-c1nc3ccccc3c(=O)n1C(C)(C)C2`, the inhibition is 4.8% (inactive).

With `CCNc1cc(Nc2c(C)n(C)n(-c3ccccc3)c2=O)c([N+](=O)[O-])c2nonc12`, the inhibition was 3.6% (inactive).

For `CC(C)(NC(=O)N1CCCC1)c1cccc(C(C)(C)NC(=O)N2CCCC2)c1`, the inhibition is 0.9% (inactive).

As to `COc1ccc(C2c3sc(=O)[nH]c3SC3C4CCC(C4)C23)cc1OC` (stereo not drawn), the inhibition was 4.6% (inactive).

For the compound `Cc1cc2c3c(c1)C1(SCC(=O)N1c1ccc(F)cc1)C(=O)N3C(C)(C)CC2C` (stereo not drawn), the inhibition is 26.5% (inactive). Consider `CCOC(=O)c1cc(C#N)c(SC)nc1-c1ccccc1`, for which the inhibition is 18% (inactive). As to `N=c1n(CC(=O)c2ccc([N+](=O)[O-])cc2)c2ccccc2n1Cc1ccccc1Cl`, the inhibition is 8.7% (inactive). Turning to `CCN1CCCC1CN(Cc1cc2cc(OC)ccc2[nH]c1=O)C(=O)NCc1ccccc1` (stereo not drawn), the inhibition was 11.3% (inactive). On to `O=C1/C(=C\c2ccc(O)c(O)c2)C(c2ccccc2)=NN1c1ccccc1`, for which the inhibition is -3.8% (inactive). As to `Cc1ccc2nc(N(CCCN(C)C)C(=O)CCc3ccccc3)sc2c1`, the inhibition is 29.6% (inactive). In the case of `O=C(Nc1ccc(F)cc1)NC1(C(=O)NCc2ccco2)CCCCC1`, the inhibition was 5.6% (inactive). As for `COc1ccc(C2c3c(-c4ccccc4O)n[nH]c3C(=O)N2CCc2ccc(OC)c(OC)c2)cc1` (stereo not drawn), the figure is 9.9% (inactive); as for `COc1ccc2c(c1)C(NC(C)=O)C(=O)N2CCc1ccccc1` (stereo not drawn), 6.6% (inactive). Turning to `Cc1ccc(Cn2c(=N)n(CC(=O)c3ccc([N+](=O)[O-])cc3)c3ccccc32)cc1`, the inhibition is 44.2% (inactive). On to `COc1ccc(C(=O)N[C@H](C(=O)NCC2CCCCC2)C(C)C)cc1`, for which the inhibition was 6.5% (inactive). Regarding `Cc1ccc(CN2CCN(/N=C/C(Br)=C\c3ccccc3)CC2)cc1`, the inhibition is -12% (inactive).

In the case of `Clc1nc(CN2CCCCC2)nc2sc3c(c12)CCC3`, the inhibition was 5.2% (inactive). On to `O=C(O)CSCC(=O)Nc1ccc(S(=O)(=O)N2CCCCC2)cc1`, for which the inhibition is 8.7% (inactive).

Consider `CC(c1ccccc1C(O)c1ccccc1)N(C)C` (stereo not drawn), for which the inhibition is 28.9% (inactive). Regarding `CN1C(=O)/C(=C\c2ccccc2OCc2ccccc2)SC1=S`, the inhibition was -1.8% (inactive).

With `CCOC(=O)c1c(NC(=O)c2ccc(Cl)s2)sc(C)c1C`, the inhibition is 1.6% (inactive). For the compound `CC(=O)c1ccc(NC(=O)CCc2c(C)nn(-c3ccc(N4CCOCC4)nn3)c2C)cc1`, the inhibition was 4.4% (inactive). With `CCCCn1c(CCC(=O)O)nc2c1c(=O)[nH]c(=O)n2CCC`, the inhibition was -0.5% (inactive). Regarding `O=C(CO/N=C1\CCCc2nonc21)Nc1ccccc1Cl`, the inhibition is 0.5% (inactive). On to `Cc1cc(F)ccc1NC(=O)C1CCN(S(=O)(=O)c2ccc3c(c2)CCCC(=O)N3)CC1`, for which the inhibition is 8.1% (inactive). For `COc1ccc(C2c3ccc(O)cc3Oc3ncn4nc(-c5ccncc5)nc4c32)cc1OC` (stereo not drawn) the value was 5.3% (inactive).

For the compound `Cc1ccc(NC(=O)C(OC(=O)c2ccccc2Cl)c2ccccc2)cc1Cl` (stereo not drawn), the inhibition is 13.2% (inactive). Consider `c1ccc(OCCOc2ccccc2-c2nnco2)cc1`, for which the inhibition is -6.8% (inactive). Turning to `CN1/C(=C\C(=O)CSc2nncn2C)C(C)(C)c2ccccc21`, the inhibition was -7.6% (inactive). For `COC(=O)C1=C(C)OC(N)=C(C#N)C1c1ccccc1F` (stereo not drawn), the inhibition was 9% (inactive). As for `COc1ccc(S(=O)(=O)Nc2ccc(S(=O)(=O)Nc3ccc(F)cc3)cc2)cc1C`, the inhibition is 17.8% (inactive).

Turning to `Cc1c(Br)cc(C(=O)NCCCN2CCOCC2)c(C)c1C`, the inhibition is -19.3% (inactive). In the case of `COc1ccc2[nH]cc(C(O)CN3CCC(C(N)=O)CC3)c2c1` (stereo not drawn), the inhibition was 28.7% (inactive). `CC(=O)Oc1ccc2c(c1)Oc1cc(OC(C)=O)ccc1C21OC(=O)c2ccccc21`: the inhibition is 9.9% (inactive). As for `CCC(=O)N1CCc2cc(Br)cc(S(=O)(=O)NCCN3CCCCC3C)c21` (stereo not drawn), the figure is 77.2% (active). As for `CCCCCCCCOC(=O)c1c(CSC(=N)N)n(C)c2cc(Br)c(OC(C)=O)cc12`, the inhibition was 23.7% (inactive).

As for `N#CCC(=O)Nc1ccc(C(=O)OCC(=O)Nc2ccccc2-c2ccccc2)cc1`, the inhibition is 6.7% (inactive).

As for `COc1ccc(-c2csc(-n3ncc(C(=O)O)c3C(F)(F)F)n2)cc1`, the inhibition was 0.6% (inactive). For `N=C1SCC(=O)N1c1ncc(Cc2cccc(Cl)c2)s1` the value was 98.9% (active). As for `O=C1c2ccccc2C(=O)C2OC12` (stereo not drawn), the inhibition is 12.7% (inactive). Take `CCCCCn1c(N)c(-c2nc3ccccc3o2)c2c([N+](=O)[O-])nn(CC)c(=O)c21`: the inhibition was 13.1% (inactive). Regarding `CC(C)(C)n1nnnc1C(c1cccs1)N(Cc1cccnc1)Cc1ccco1` (stereo not drawn), the inhibition is 57.6% (inactive). In the case of `CCOc1ccc(Cl)cc1CSc1n[nH]c(C)n1`, the inhibition was -12.3% (inactive). For `Cn1c(=O)c2ccccc2n2c(CCl)nnc12` the value was 5.8% (inactive); for `CCN(c1ccccc1)S(=O)(=O)c1ccc(Cl)nc1`, -13.7% (inactive); for `CCOC(=O)CCNC(=O)N1CCCC(N(C)CCc2ccc(OC)c(OC)c2)C1` (stereo not drawn), 6.3% (inactive).

On to `COC(=O)C1=C(C)N(Cc2ccccc2)C(=NCCc2ccccn2)N[C@H]1c1cccc(F)c1`, for which the inhibition is 38.8% (inactive). As for `Cn1nnc2c(N3CCCCC3)nccc21`, the inhibition is 14.8% (inactive). As to `N=c1c2c(ncn1Cc1ccco1)Oc1ccc3ccccc3c1C2c1ccccc1` (stereo not drawn), the inhibition is 17.8% (inactive). On to `C[N+]1=C(/C=C/Nc2ccccc2Cl)C(C)(C)c2ccccc21`, for which the inhibition is 0.9% (inactive). On to `CCCNC(=O)C(Sc1ccccc1)c1ccccc1` (stereo not drawn), for which the inhibition is 8.1% (inactive). In the case of `COc1cc(/C=C(\C#N)C(N)=O)ccc1OS(=O)(=O)c1ccc(C)cc1`, the inhibition was 28.6% (inactive). Consider `S=C1Cc2ccccc2N1`, for which the inhibition was -4.5% (inactive).

As for `Cc1ccc(C)c(NC(=O)c2ccccc2C(=O)c2ccccc2)c1`, the inhibition is 79.4% (active). In the case of `COc1ccc2[nH]cc(C=O)c2c1`, the inhibition is -7.9% (inactive).
